FadD28 binding: blocks FadD28 binding to the bisubstrate probe; AID 588549; hit rate 0.22% among 360,000; fluorescence polarization; inhibition, % at 12.5 µM; in the data active means inhibition above about 8.5%, passing the limit was not always enough; inconclusive means no clear call, values can overlap the other calls
TcdB GH inh: inhibitors of Clostridioides difficile toxin B glycohydrolase; P18177; TcdB glycohydrolase enzymatic assay, plate reader; inhibition, % at 9.99 µM; hit rate 0.24% among 350,000; in the data active means inhibition above about 10%
BioA inh-1: inhibitors of Mycobacterium tuberculosis BioA enzyme; purified M. tuberculosis BioA enzyme, plate reader; inhibition, % at 9.99 µM; hit rate 0.096% among 360,000; in the data active means inhibition above about 40%; inconclusive means no clear call, values can overlap the other calls
Vc quorum ag: inducers of Vibrio cholerae quorum light production without autoinducers; V. cholerae BH1578 lux reporter, luminescence, 6 h; AID 588436; activation, % at 18.7 µM; hit rate 0.16% among 350,000; in the data active means activation mostly above about 9.7%, no sharp cut-off; inconclusive means no clear call, values can overlap the other calls; inactive means mostly below about 3.7%
Yp Topo-I inh: Y. pestis Topo-I inhibition via cleavage products | hit rate 0.064% among 360,000 | AID 504884 | activity, % at 10 µM | Y. pestis Topo-I cleavage product accumulation, plate reader; in the data active means activity above about 50%, passing the limit was not always enough; inconclusive means no clear call, values can overlap the other calls
BioA inh-2: inhibitors of Mycobacterium tuberculosis BioA enzyme; shares compounds with BioA inh-1; purified BioA enzyme, plate reader, dose response; max activity, %; 310 tested, under 10 active;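 further: top concentration of the dilution series was 10 µM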
HepG2 tox 2: cytotoxicity in HepG2 cells | 310 tested, under 10 active | max activity, % | shares compounds with BioA inh-1 | AID 651898 | plate reader
NIH3T3 tox 5: cytotoxicity in NIH3T3 cells; shares compounds with BioA inh-1; plate reader; activity change, negative = cytotoxicity, % at 26 µM; 310 tested, under 10 active; AID 651900
Numbers without * were called inactive; [ ] = another dose, or the depositor's remark. Hits are enriched below; roughly 0.58% of the tested compounds scored in any of these assays. Unless noted, how the calls were made is not given here.

`O=C(Nc1cccnc1)c1ccc(Oc2ccccc2)cc1` gave FadD28 binding -3, BioA inh-1 69*, Vc quorum ag 0, Yp Topo-I inh -4, BioA inh-2 -9, HepG2 tox 2 -8 and NIH3T3 tox 5 6.
`Cc1cccc(C(=O)NC2CCN(CC(=O)Nc3ccccc3Cl)CC2)c1` gave FadD28 binding -5, TcdB GH inh 1, BioA inh-1 49*, Vc quorum ag inactive, Yp Topo-I inh 21, BioA inh-2 -5, HepG2 tox 2 -6 and NIH3T3 tox 5 -13.
`C[C@@H]1CCCCO[C@H](CN(C)S(=O)(=O)c2ccc(F)cc2)[C@H](C)CN([C@H](C)CO)C(=O)c2cc(NC(=O)C3CCCCC3)ccc2O1` gave TcdB GH inh -1 and BioA inh-1 -1.
O=C(c1ccncc1)N1CC[C@H]2[C@H](CO)Nc3ccc(Br)cc3[C@H]21 was read as BioA inh-1 59*, BioA inh-2 12, HepG2 tox 2 inactive and NIH3T3 tox 5 -7[23.5 µM].
For CC(C)NC(=O)Nc1ccc2c(c1)C(=O)N([C@@H](C)CO)C[C@H](C)[C@H](CN(C)S(C)(=O)=O)O2 the results were TcdB GH inh -5 and BioA inh-1 -1.
`Cc1ccc(NC(=O)N2CCCCC2)cc1NC(=O)N1CCCCC1` gave FadD28 binding 0, TcdB GH inh -1, BioA inh-1 -6, Vc quorum ag 0 and Yp Topo-I inh 5.
For COc1cccc(N2CCN(C(=O)c3cc(-c4ccc(F)cc4)[nH]c3C)CC2)c1 the results were FadD28 binding -1, TcdB GH inh 1, BioA inh-1 0, Vc quorum ag -18 and Yp Topo-I inh 1.
`CC(=O)c1ccc(C(=O)N2CCCC(Nc3ccccc3)C2)s1` (stereo not given) gave FadD28 binding inconclusive, TcdB GH inh 1, BioA inh-1 64*, Vc quorum ag inactive, Yp Topo-I inh 2, BioA inh-2 -8, HepG2 tox 2 24 and NIH3T3 tox 5 -1.
O=C(Nc1cccnc1)c1ccccc1Oc1ccccc1 was read as FadD28 binding -1, BioA inh-1 4 and Yp Topo-I inh 1.
`Cc1nc2nc(SCC(=O)N3CCOCC3)nn2c(C)c1Cc1ccccc1` gave FadD28 binding 0, BioA inh-1 111*, Vc quorum ag inactive, Yp Topo-I inh 2, BioA inh-2 -4, HepG2 tox 2 -7 and NIH3T3 tox 5 -6.
For COC(=O)[C@H]1[C@H](CO)[C@H]2Cn3c(ccc(-c4ccccc4)c3=O)[C@H]2N1CCc1ccccc1 the results were TcdB GH inh -1 and BioA inh-1 23.
For CC(=O)c1ccc(NC(=O)COC(=O)Cc2ccsc2)cc1 the results were FadD28 binding 1, TcdB GH inh 1, BioA inh-1 47*, Vc quorum ag inactive, Yp Topo-I inh 11, BioA inh-2 -6, HepG2 tox 2 12 and NIH3T3 tox 5 -3.
CCN(c1ccc(C(=O)CN2C(=O)NC3(CCOc4ccccc43)C2=O)cc1)S(C)(=O)=O (stereo not given) was read as FadD28 binding -3, TcdB GH inh 0, BioA inh-1 -2, Vc quorum ag -1 and Yp Topo-I inh -3.
O=C(c1cccnc1)N1CC[C@@H]2[C@H]1c1cc(-c3cccc(F)c3)ccc1N[C@@H]2CO was read as TcdB GH inh 1 and BioA inh-1 4.
`COCCN1C(=O)c2ccc(C(=O)Nc3cccnc3)cc2C1=O` gave FadD28 binding -3, TcdB GH inh -1, BioA inh-1 59*, Vc quorum ag inactive, Yp Topo-I inh -6, BioA inh-2 -7, HepG2 tox 2 -12 and NIH3T3 tox 5 3.
Screening Cc1cc(C)n(-c2ccc(C(=O)Nc3ccc4c(c3)OCO4)cc2)n1 returned FadD28 binding -7, BioA inh-1 44*, Vc quorum ag inactive, Yp Topo-I inh 11, BioA inh-2 -8, HepG2 tox 2 -8 and NIH3T3 tox 5 3.
CNC[C@H]1OCCCC[C@@H](C)Oc2ccc(NS(=O)(=O)c3ccc(Cl)cc3)cc2C(=O)N([C@@H](C)CO)C[C@H]1C was read as TcdB GH inh 1 and BioA inh-1 -2.

From PubChem
